Results taken from PubChem BioAssay.
“And” between values parts separate entries of the source, which are not always exact repeats. Equal entries are not always repeated. The source made the active and inactive calls. Rule as the data show it, unless noted: active = inhibition above about 80%; inactive = the rest.

Columns and labels:
[1] = target: NAD(+) hydrolase SARM1 (Homo sapiens) (UniProt Q6SZW1); assay: blocking NAD cleavage by SARM1 SAM-TIR – cell lysate, NAD-Glo luminescence (AID 1508614;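 active = compound whose remaining NAD level is above about 45 nM, limit read from the data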;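 also: higher remaining NAD means stronger inhibition of SARM1 NADase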); settings: SAM-TIR HEK293T lysate NADase, at 1 µM, stronger effect = higher value
Sequence of NAD(+) hydrolase SARM1 (Homo sapiens) (Q6SZW1 whole entry, looked up, the tested form may be a part): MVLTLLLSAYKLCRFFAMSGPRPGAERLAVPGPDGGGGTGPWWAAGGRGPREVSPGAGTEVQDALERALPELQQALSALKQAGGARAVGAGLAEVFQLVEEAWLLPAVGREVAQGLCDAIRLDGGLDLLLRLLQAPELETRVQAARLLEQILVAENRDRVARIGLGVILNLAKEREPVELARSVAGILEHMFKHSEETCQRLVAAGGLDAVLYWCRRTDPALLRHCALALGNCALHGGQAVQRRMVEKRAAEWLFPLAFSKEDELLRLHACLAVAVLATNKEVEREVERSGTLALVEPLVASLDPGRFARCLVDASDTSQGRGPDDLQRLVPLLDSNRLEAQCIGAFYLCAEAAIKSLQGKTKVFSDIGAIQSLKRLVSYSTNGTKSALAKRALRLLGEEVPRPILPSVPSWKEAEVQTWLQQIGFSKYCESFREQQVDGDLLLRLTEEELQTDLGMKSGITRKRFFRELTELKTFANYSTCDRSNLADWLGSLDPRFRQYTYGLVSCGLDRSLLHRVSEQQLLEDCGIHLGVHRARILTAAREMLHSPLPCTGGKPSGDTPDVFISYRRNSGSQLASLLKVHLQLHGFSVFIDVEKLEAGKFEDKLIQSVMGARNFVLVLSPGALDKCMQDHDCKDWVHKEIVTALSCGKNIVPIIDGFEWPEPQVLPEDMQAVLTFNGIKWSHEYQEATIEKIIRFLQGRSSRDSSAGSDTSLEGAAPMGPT

[2] = target: Mitogen-activated protein kinase 7 (Homo sapiens) (UniProt Q13164); assay: Gal4-ERK5 driven luciferase induction – cell-based, HTS, primary screen (AID 1508626;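 active = luciferase signal above three times the same-plate solvent-only control wells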;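 also: luciferase driven by Gal4-ERK5 fusion binding five Gal4 sites before minimal TATA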); settings: HeLa Gal4-ERK5 transactivation, 18 h, at 5 µM, stronger effect = higher value
Sequence of Mitogen-activated protein kinase 7 (Homo sapiens) (Q13164 whole entry, looked up, the tested form may be a part): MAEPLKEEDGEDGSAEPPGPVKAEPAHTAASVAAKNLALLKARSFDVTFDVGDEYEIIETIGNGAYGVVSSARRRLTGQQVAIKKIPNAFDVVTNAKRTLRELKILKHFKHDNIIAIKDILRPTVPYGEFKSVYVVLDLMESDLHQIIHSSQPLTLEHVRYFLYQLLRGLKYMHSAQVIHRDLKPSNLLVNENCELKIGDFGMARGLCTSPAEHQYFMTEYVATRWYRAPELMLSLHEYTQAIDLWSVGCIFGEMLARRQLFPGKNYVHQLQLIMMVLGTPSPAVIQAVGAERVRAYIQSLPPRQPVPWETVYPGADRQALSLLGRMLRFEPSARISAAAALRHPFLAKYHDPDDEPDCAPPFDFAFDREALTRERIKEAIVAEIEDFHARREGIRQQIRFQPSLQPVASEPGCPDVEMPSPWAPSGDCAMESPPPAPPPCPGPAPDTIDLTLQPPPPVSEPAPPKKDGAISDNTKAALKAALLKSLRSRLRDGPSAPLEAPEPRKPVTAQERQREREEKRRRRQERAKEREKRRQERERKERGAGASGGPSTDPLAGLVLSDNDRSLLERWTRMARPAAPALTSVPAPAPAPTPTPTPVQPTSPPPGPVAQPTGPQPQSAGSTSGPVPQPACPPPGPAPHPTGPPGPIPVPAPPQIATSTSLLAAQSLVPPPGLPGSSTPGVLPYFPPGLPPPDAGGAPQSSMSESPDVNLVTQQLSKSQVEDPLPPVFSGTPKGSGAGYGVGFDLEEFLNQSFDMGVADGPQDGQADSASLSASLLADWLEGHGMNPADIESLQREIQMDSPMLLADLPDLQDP

[3] = galactose survival enhancers in mitochondrial complex I cybrids – cell-based, galactose medium, ATP luminescence, primary screen (AID 1645843;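 active = z-score of at least 1.8 in each of two replicates, scored against plate mean and spread of sample wells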;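 also: positive z means more ATP and so rescue of galactose-driven cybrid death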); settings: complex I mutant cybrid cells, 72 h, stronger effect = higher value
[4] = growth inhibition, single agent or in combination, cell-based, chromothripsis tumors, cisplatin or BGB combos (AID 1671449); settings: LFS_MB_P medulloblastoma cells;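 also: cells exposed for 96 hours; 0% = vehicle DMSO and 100% = killing by high DMSO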
[5] = growth inhibition, single agent and combos, cell-based, chromothripsis tumors, cisplatin or BGB combos (AID 1671450); settings: HDN33 neuroblastoma cells, stronger effect = higher value;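 also: cells exposed to compound for four days; 0% = vehicle DMSO and 100% = cell killing by high DMSO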
[6] = growth inhibition, single agents and combos, ICB984, cell-based, cisplatin or BGB combos, synergistic combos for chromothripsis tumors (AID 1671451; call rule not given here;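 also: cells exposed for 96 hours before readout; 0% = vehicle DMSO and 100% = killing by high DMSO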); settings: ICB984 medulloblastoma cells, drug combinations, stronger effect = higher value
[7] = growth inhibition, single agents and combos, LFS_MB_1R, cell-based, cisplatin or BGB combos, synergistic combos for chromothripsis tumors (AID 1671452); settings: LFS_MB_1R medulloblastoma cells, stronger effect = higher value;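 also: cells exposed for 96 hours before readout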
[8] = growth inhibition, single agents and combos, HTB85, cell-based, BGB or cisplatin IC20 combos, synergistic combos for chromothripsis tumors (AID 1671453); settings: HTB85 osteosarcoma cells, drug combinations, stronger effect = higher value;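 also: cells exposed for 96 hours before readout; 0% = vehicle DMSO and 100% = high DMSO killing control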
[9] = growth inhibition, single agents and combos, CRL2098, cell-based, BGB or cisplatin IC20 combos, synergistic combos for chromothripsis tumors (AID 1671454); settings: CRL2098 osteosarcoma cells, drug combinations, stronger effect = higher value;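 also: cells exposed for 96 h before readout; 0% = vehicle DMSO and 100% = killing by high DMSO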
[10] = growth inhibition, single agents and combos, HD-MB03, cell-based, BGB or cisplatin IC20 combos, synergistic combos for chromothripsis tumors (AID 1671455; in the data active = inhibition above about 83%;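 also: 0% = vehicle DMSO and 100% = high DMSO as cytotoxic control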); settings: HD-MB03 medulloblastoma cells, stronger effect = higher value
[11] = growth inhibition, single agents and combos, UWB1.289, cell-based, BGB or cisplatin combos, synergistic combos for chromothripsis tumors (AID 1671456); settings: UWB1.289 ovarian carcinoma cells, stronger effect = higher value;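 also: cells exposed to compound for four days; 0% = vehicle DMSO and 100% = killing by high DMSO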
[12] = growth inhibition, single agents and combos, LFS_MB_2R, cell-based, cisplatin combos, synergistic combos for chromothripsis tumors (AID 1671457); settings: LFS_MB_2R medulloblastoma cells, stronger effect = higher value;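 also: cells exposed to compound for four days before readout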
[13] = growth inhibition, MDA-MB-436, cell-based, BGB or cisplatin combos, synergistic combos for chromothripsis tumors (AID 1671458; call rule not given here;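 also: cells exposed for 96 hours; 0% = vehicle DMSO and 100% = killing by high DMSO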); settings: MDA-MB-436 breast carcinoma growth inhibition, drug combinations, stronger effect = higher value
[14] = UWB1.289_BRCA1 ovarian cancer growth, cell-based, BGB or cisplatin combinations (AID 1671459); settings: UWB1.289 BRCA1 ovarian carcinoma, drug combinations, stronger effect = higher value
[15] = drug combination toxicity in non-malignant astrocytes – cell-based, BGB or cisplatin IC20 combos, cytotoxicity control for chromothriptic childhood tumor combination screen (AID 1671460); settings: Human astrocytes, viability inhibition, drug combinations, at 0.5 µM, stronger effect = higher value;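 also: cells exposed to compounds for 96 hours before viability readout; 0% = vehicle and 100% = killing control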
[16] = BT084 cell growth, single and combined drugs, ICGC_MB145, cisplatin and BGB IC40 combos (AID 1671461); settings: BT084 medulloblastoma cells, drug combinations, stronger effect = higher value;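 also: cells exposed to drugs for 96 hours; 0% = vehicle DMSO and 100% = high DMSO full killing control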
[17] = RCMB18 cell growth, single agent and combined, cisplatin and BGB IC40 combos (AID 1671462); settings: RCMB18 medulloblastoma cells, stronger effect = higher value;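 also: cells exposed to compound for four days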
[18] = CRL1545 cell growth, single agent and combined, cisplatin and BGB IC20 combos (AID 1671464); settings: CRL1545 osteosarcoma cells, stronger effect = higher value;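 also: cells exposed to compound for 96 hours before readout; 0% = vehicle DMSO and 100% = high DMSO killing control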
[19] = measured here: combination with BGB IC40, at 0.05 µM
[20] = measured here: with BGB IC20 combination, at 0.5 µM
[21] = measured here: with cisplatin IC20 combination, at 0.5 µM
[22] = measured here: combination with cisplatin, at 0.5 µM
[23] = measured here: combination with cisplatin, at 5 µM

Compound: CCCOc1ccc2nc(NC(=O)OC)[nH]c2c1
- remaining NAD [1]: 10 nM (inactive)
- luciferase signal [2]: 40 AU (inactive)
- z-score [3]: -1.72 (inactive)

Compound: CCC1(C)CC(=O)NC1=O (stereo unspecified)
- remaining NAD [1]: 10 nM (inactive)
- luciferase signal [2]: 64 AU (inactive)
- z-score [3]: 0.235 (inactive)

Compound: CC(=O)N[C@@H](CS)C(=O)O
- remaining NAD [1]: 10 nM (inactive)
- luciferase signal [2]: 40 AU (inactive)
- z-score [3]: 0.55 (inactive)

Compound: O=C(O)CCC(=O)c1ccc(-c2ccccc2)cc1
- remaining NAD [1]: 10 nM (inactive)
- luciferase signal [2]: 68 AU (inactive)
- z-score [3]: 0.975 (inactive)

Compound: CN1CCC[C@@H]1CCO[C@](C)(c1ccccc1)c1ccc(Cl)cc1
- remaining NAD [1]: 10 nM (inactive)
- luciferase signal [2]: 32 AU (inactive)
- z-score [3]: -0.775 (inactive) and -1.7 (inactive)

Compound: O=NN(CCCl)C(=O)NCCCl
- remaining NAD [1]: 10 nM (inactive)
- luciferase signal [2]: 204 AU (inactive)
- z-score [3]: -0.84 (inactive)
- inhibition ([4]; at 0.5 µM, stronger effect = higher value): -2.88% (inactive)
- inhibition ([4]; measured here: combination with BGB IC20, at 0.005 µM): -4.26%
- inhibition ([4]; measured here: combination with BGB IC40, at 0.005 µM): -31.6%
- inhibition [4, 19]: -3.31%
- inhibition ([4]; measured here: combination with cisplatin, at 0.5 µM, stronger effect = higher value): 2.24%
- inhibition ([4]; measured here: combination with cisplatin, at 5 µM, stronger effect = higher value): -36.8%
- inhibition ([5]; BGB combo, at 5 µM): -14.5%
- inhibition ([5]; at 0.5 µM): 6.29% (inactive)
- inhibition ([5]; cisplatin combo, at 5 µM): -3.04%
- inhibition [5, 20]: 11.2%
- inhibition [5, 21]: -4.17%
- inhibition ([5]; single agent, at 5 µM): -8.15%
- inhibition ([6]; BGB IC20 combo, at 0.005 µM): 5.44%
- inhibition ([6]; BGB IC40 combo, at 0.005 µM): -42.6%
- inhibition ([6]; BGB IC40 combo, at 0.05 µM): -39%
- inhibition ([6]; at 0.5 µM): -40.7% (inactive)
- inhibition ([6]; cisplatin combo, at 0.05 µM): -44.5%
- inhibition ([6]; cisplatin combo, at 0.5 µM): -65.9%
- inhibition ([6]; cisplatin combo, at 5 µM): -35.2%
- inhibition ([6]; measured here: 5 uM single agent, at 5 µM): -15.7%
- inhibition ([7]; at 0.5 µM): -12.2% (inactive)
- inhibition [7, 19]: -13.6%
- inhibition [7, 22]: 10.3%
- inhibition [7, 23]: -12%
- inhibition ([8]; at 0.5 µM): -10.6% (inactive)
- inhibition ([8]; measured here: with BGB IC20, at 0.5 µM): -23%
- inhibition ([8]; measured here: with BGB IC20, at 5 µM): 17.7%
- inhibition ([8]; measured here: with cisplatin IC20, at 0.5 µM): -10.4%
- inhibition ([8]; measured here: with cisplatin IC20, at 5 µM): 11.5%
- inhibition ([8]; single agent, at 5 µM): 11%
- inhibition ([9]; at 0.5 µM): -22.8% (inactive)
- inhibition ([9]; measured here: combination with BGB at IC20, at 0.5 µM): -7.62%
- inhibition ([9]; measured here: combination with cisplatin at IC20, at 0.5 µM): 2.1%
- inhibition ([10]; at 0.5 µM): -9.81% (inactive)
- inhibition ([10]; measured here: combo with BGB at IC20, at 0.5 µM): -13.2%
- inhibition ([10]; measured here: combo with cisplatin at IC20, at 0.5 µM): -3.83%
- inhibition ([11]; at 0.5 µM): -5.7% (inactive)
- inhibition ([11]; measured here: inhibition with BGB combination, at 0.05 µM): -21%
- inhibition ([11]; measured here: inhibition with cisplatin combination, at 0.05 µM): -12%
- inhibition ([12]; at 0.5 µM): -21.9% (inactive)
- inhibition [12, 22]: -14.5%
- inhibition [12, 23]: -18.3%
- inhibition ([13]; at 0.5 µM): -8.21% (inactive)
- inhibition ([13]; measured here: BGB combination, at 0.5 µM): -10%
- inhibition ([13]; measured here: BGB combination, at 5 µM): -8.63%
- inhibition ([13]; measured here: cisplatin combination, at 0.5 µM): -2.04%
- inhibition ([13]; measured here: cisplatin combination, at 5 µM): -6.22%
- inhibition ([14]; BGB combination, concentration series, at 5 µM): 3.47%
- inhibition ([14]; at 0.5 µM): -1.58% (inactive)
- inhibition ([14]; cisplatin combination, concentration series, at 5 µM): 19.3%
- inhibition [15]: 12.8% (inactive)
- inhibition ([15]; measured here: combo with BGB IC20): 26.4%
- inhibition ([15]; measured here: combo with cisplatin IC20): 2.42%
- inhibition ([16]; at 0.5 µM): -12.6% (inactive)
- inhibition ([16]; cisplatin combination, at 0.5 µM): -0.565%
- inhibition ([16]; cisplatin combination, at 5 µM): 5.72%
- inhibition ([16]; measured here: BGB IC40 combination 0.05 uM, at 0.05 µM): 22.3%
- inhibition ([16]; single agent, at 5 µM): 10.8%
- inhibition ([17]; at 0.5 µM): -5.05% (inactive)
- inhibition ([17]; cisplatin combo, at 5 µM): -0.239%
- inhibition ([17]; measured here: BGB IC40 combination, at 0.05 µM): -34.5%
- inhibition [17, 22]: 22.9%
- inhibition ([17]; single agent, at 5 µM): -38.3%
- inhibition ([18]; at 0.5 µM): -14.2% (inactive)
- inhibition [18, 20]: -17.2%
- inhibition [18, 21]: -12.8%
- inhibition ([18]; single agent, at 0.05 µM): -3.95%
- inhibition ([18]; single agent, at 5 µM): 10.1%
